This is an account of results in PubChem BioAssay (NCATS).

The nature of test [1]: qHTS for Inhibitors of the Functional Ribonucleoprotein Complex (vRNP) of Lassa (LASV) Arenavirus: Viability assay - alamar blue signal for LASV Primary Screen (AID 1347083; calls by dose curve; tested in HEK293 reporter line; further: nearly all actives have a fitted effect of over 80% in size; further: potency means the concentration at half of the fitted maximal effect).
Another test relates to CRL-7250. In words: qHTS assay to identify novel small-molecules to repurpose for Merkel cell carcinoma treatment (AID 1296009; active means well fitted curve in the direction sought with a large enough effect; an effect the other way counts as inactive or inconclusive; further: nearly all actives have a fitted effect of over 60% in size). The following applies: MCC and control cell lines, CellTiter-Glo viability, 72 h; series mostly up to 92 µM. Put shortly: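 Cells exposed to NPC (8-point) and MIPE (11-point) compound dilutions for 72 hr at 37 degree celsius; viability read by CellTiter-Glo luminescence, normalized to no-cell and DMSO in-plate controls.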

Test [2] is described as follows: qHTS profiling of the MIPE4 collection as inhibitors of Plasmodium falciparum (3D7) proliferation (AID 743344; call rule not given here;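 further: scaled between DMSO vehicle wells and 0.29 µM artemisinin as full inhibition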). The settings on record: P. falciparum 3D7 in erythrocytes, SYBR Green DNA fluorescence, 72 h; at 28.5 µM (top of the series) unless noted. In a few lines: (§1)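 Erythrocytes infected with P. falciparum (0.3% parasitemia, 2.5% hematocrit) incubated with compounds 72 h at 37 C, 5% CO2. Lysis with saponin/Triton buffer containing SYBR Green I, overnight at room temperature in the dark; DNA fluorescence (485/535 nm) normalised to 0.29 uM artemisinin and DMSO.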
(qHTS replaces the single test concentration by a dilution series.)

Test [3] is described as follows: qHTS profiling of the MIPE4 collection as inhibitors of Plasmodium falciparum (DD2) proliferation (AID 743345; call rule not given here). The following applies: P. falciparum Dd2 in erythrocytes, SYBR Green DNA, 72 h; at 28.5 µM (top of the series) unless noted. Put shortly:
as §1

The nature of test [4]: qHTS profiling of the MIPE4 collection as inhibitors of Plasmodium falciparum (HB3) proliferation (AID 743347; call rule not given here;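 further: plate controls were DMSO vehicle wells for no effect and artemisinin wells for full effect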). The settings on record: P. falciparum HB3 in erythrocytes, SYBR Green DNA, 72 h; at 28.5 µM (top of the series) unless noted. Put shortly:
as §1

Test [5] in a line: qHTS for Inhibitors of the Functional Ribonucleoprotein Complex (vRNP) of Lassa (LASV) Arenavirus: LASV Primary Screen - GLuc reporter signal (AID 1347082; calls by dose curve; tested in HEK293 reporter line; further: on the % scale 0 is the no-effect control and ±100 the full control effect; nearly all actives have a fitted effect of over 60% in size).
In test [6] the target is Nucleoprotein (Lymphocytic choriomeningitis virus (strain Armstrong)) (UniProt P09992). In words: qHTS for Inhibitors of the Functional Ribonucleoprotein Complex (vRNP) of Lymphocytic Choriomeningitis Arenaviruses (LCMV): LCMV Primary Screen - GLuc reporter signal (AID 1347086). Further: nearly all actives have a fitted effect of over 70% in size. Further: potency means the concentration at half of the fitted maximal effect. On activity change, negative = inhibition: on the % scale 0 is the no-effect control and ±100 the full control effect.
Sequence of Nucleoprotein (Lymphocytic choriomeningitis virus (strain Armstrong)) (P09992 whole entry, looked up): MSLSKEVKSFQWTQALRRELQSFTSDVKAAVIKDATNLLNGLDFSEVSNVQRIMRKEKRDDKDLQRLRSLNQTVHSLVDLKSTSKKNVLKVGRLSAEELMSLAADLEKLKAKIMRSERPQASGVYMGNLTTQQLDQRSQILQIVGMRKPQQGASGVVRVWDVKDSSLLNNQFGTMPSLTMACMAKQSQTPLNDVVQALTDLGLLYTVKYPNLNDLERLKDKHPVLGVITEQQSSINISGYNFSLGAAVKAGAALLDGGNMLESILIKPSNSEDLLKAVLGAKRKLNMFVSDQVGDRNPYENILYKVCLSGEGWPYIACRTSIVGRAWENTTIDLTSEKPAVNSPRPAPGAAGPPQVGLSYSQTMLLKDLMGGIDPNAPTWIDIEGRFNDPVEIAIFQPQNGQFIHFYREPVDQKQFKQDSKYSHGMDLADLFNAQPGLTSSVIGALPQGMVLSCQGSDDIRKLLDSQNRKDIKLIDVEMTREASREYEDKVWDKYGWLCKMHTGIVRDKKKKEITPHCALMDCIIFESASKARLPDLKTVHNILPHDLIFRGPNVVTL
Test [7] in a line: Cytotoxicity counterscreen for inhibitors of SARS-CoV-2 cell entry (AID 1645845). Further: nearly all actives have a fitted effect of over 50% in size. In a few lines: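 Expi293F/hACE2 cells seeded overnight; cpd pin-transferred in DMSO, 1 h preincubation, + media, 48 h 37 C 5% CO2; ATPLite 1step luminescence; normalized to cells and no cells.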
A short description of test [8]: Primary qHTS to identify inhibitors of SARS-CoV-2 cell entry (AID 1645846). Further: nearly all actives have a fitted effect of over 45% in size. The settings on record: activity change, negative = inhibition: at 57.1 µM (top of the series) unless noted. Put shortly: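 Using luciferase-reporting pseudoviruses carrying Wuhan-Hu-1 spike, the screen tracks entry into stably ACE2-expressing cells over 48 hr. Activity is expressed relative to spike particles versus particles lacking any fusion protein.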

Test [9] in a line: qHTS for Inhibitors of the Functional Ribonucleoprotein Complex (vRNP) of Lymphocytic Choriomeningitis Arenaviruses (LCMV): Viability assay - alamar blue signal for LCMV Primary Screen (AID 1347085; calls by dose curve; tested in HEK293 reporter line; further: nearly all actives have a fitted effect of over 80% in size; further: potency means the concentration at half of the fitted maximal effect).
The nature of test [10]: Primary qHTS for Huh7 cytotoxicity: counterscreen for inhibitors of MERS-S pseudotyped particle cell entry (AID 1479147). The settings on record: outcome: dose series up to 57.1 µM unless noted.
Test [11] can be described thus: Primary qHTS for inhibitors of MERS-S pseudo-typed particle cell entry (AID 1479149). Further: nearly all actives have a fitted effect of over 60% in size.
Test [12] in a line: Primary qHTS for Vero E6 cytotoxicity: counterscreen for inhibitors of SARS-S pseudo-typed particle cell entry (AID 1479150). The settings on record: outcome: dose series up to 57.1 µM unless noted.
Test [13] deals with Alpha-galactosidase (Coffea arabica) (UniProt Q42656). In words: Counterscreen for Glucocerebrosidase Inhibitors: qHTS Assay for Coffee Bean alpha-Galactosidase at pH 4.5 (AID 957; active means well fitted curve in the direction sought with a large enough effect; an effect the other way counts as inactive or inconclusive;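 further: plate controls were enzyme alone for no effect and no enzyme for full effect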). Put shortly:
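Green coffee bean enzyme (2 nM final) was incubated with compounds (0.7 nM to 77 uM) and 4-methylumbelliferyl alpha-D-galactopyranoside (80 uM final) in 50 mM citric acid, 0.005% Tween-20, pH 4.5, 20 min at room temperature; AC50 from Hill fits.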
(Counterscreens check selectivity or assay interference.)

Test [14] shares this target. In words: Counterscreen for Glucocerebrosidase Inhibitors: qHTS Assay for Coffee Bean alpha-Galactosidase at pH 5.9 (AID 998; active means well fitted curve in the direction sought with a large enough effect; an effect the other way counts as inactive or inconclusive;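 further: plate controls were uninhibited enzyme for no effect and no-enzyme basal signal for full effect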). Put shortly:
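Green coffee bean enzyme (2 nM final) was incubated with compounds (0.7 nM–77 uM) and 4-methylumbelliferyl alpha-D-galactopyranoside (80 uM) in citrate buffer pH 5.9, 20 min at room temperature. High-pH stop; fluorescence 365/440 nm; AC50 from Hill fits.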

A short description of test [15]: Confirmatory qHTS to identify inhibitors of SARS-CoV-2 cell entry (AID 1645844). Further: on the % scale 0 is the no-effect control and ±100 the full control effect; nearly all actives have a fitted effect of over 45% in size. In a few lines:
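HEK293-ACE2 cells (Expi293F stably expressing human ACE2) were pretreated with compounds for 1 hr at 37C, then infected with MLV-based particles carrying Wuhan-Hu-1 spike (C-terminal 19-aa truncation). Luciferase luminescence read after 48 hr; normalized to spike PP (100%) and bald PP (0%).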

Test [16] is described as follows: qHTS for inhibitors of Rabies Virus screened against the NCATS CANVASS Library (AID 1347402). Further: 0% is about no effect.
Test [17] is described as follows: Confirmatory qHTS for VERO E6 Cytotoxicity Assay: Counterscreen for SARS-CoV-2 CPE Assay (AID 1508605). Further: on the % scale 0 is the no-effect control and ±100 the full control effect; nearly all actives have a fitted effect of over 60% in size.
The nature of test [18]: Primary qHTS for inhibitors of SARS-S pseudo-typed particle cell entry (AID 1479145). Further: on the % scale 0 is the no-effect control and ±100 the full control effect; nearly all actives have a fitted effect of over 45% in size.
Test [19] in a line: Confirmatory qHTS for activators (rescue) of SARS-CoV-2 Cytopathic Effect (CPE) (AID 1508606). Further: 0% is about no effect; nearly all actives have a fitted effect of over 70% in size.

“And” between values parts separate entries of the source, which are not always exact repeats. Equal values may be shown once. Results filed as inconclusive are left out. The source made the active and inactive calls. Unless noted, the call rests on the fitted dose curve.

Sequence of Alpha-galactosidase (Coffea arabica) (Q42656 whole entry, looked up): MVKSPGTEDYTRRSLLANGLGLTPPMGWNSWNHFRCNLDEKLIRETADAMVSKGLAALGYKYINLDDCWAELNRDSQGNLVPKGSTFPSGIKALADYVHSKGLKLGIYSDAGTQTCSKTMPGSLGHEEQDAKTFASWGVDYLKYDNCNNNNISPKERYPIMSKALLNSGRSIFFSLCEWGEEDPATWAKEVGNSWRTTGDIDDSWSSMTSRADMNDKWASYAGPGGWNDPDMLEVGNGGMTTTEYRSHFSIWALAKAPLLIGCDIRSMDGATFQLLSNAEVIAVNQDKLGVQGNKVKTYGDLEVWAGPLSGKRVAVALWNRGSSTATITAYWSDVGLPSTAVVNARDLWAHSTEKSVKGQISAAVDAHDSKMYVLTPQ

With `COc1ccc2c(c1)c(C1=C(c3c[nH]c4ccccc34)C(=O)NC1=O)cn2CCCN(C)C`, the Potency in [1] was 0.485 µM (active). In addition, the Potency result in the test on CRL-7250 is “inactive”.
In the case of `NC1=N[C@H]2[C@H](CS[C@H]2CCCCC(=O)O)N1`, in test [2], the parasite growth, % of DMSO control amounted to 88.8% [at 9.64 µM]. This compound yielded a parasite growth remaining, % of DMSO control (lower = more inhibition) in test [3] of 94.1% [at 9.64 µM]. In [4], this compound had a growth, % of control of 44.4% [at 9.64 µM]. The Potency result (in test [5]; in test [1]; in [6]; in test [7]; in the test with CRL-7250) was “inactive” throughout. The activity change, negative = inhibition in test [8] is -19.4% [at 27.1 µM].
Turning to `NC1=N[C@@]2(c3cc(NC(=O)c4ccc(F)cn4)ccc3F)COC[C@@H]2CS1`, the Potency in test [1] was 17.2 µM (active); in test [9], 19.3 µM (active). Further, the Potency result with CRL-7250 was “inactive”.
For the compound `CCCc1nc(C(C)(C)O)c(C(=O)O)n1Cc1ccc(-c2ccccc2-c2nn[nH]n2)cc1`, the Potency entry (in [5]; in [9]; in test [6]; in [11]; in [7]; in the test with CRL-7250) was “inactive” each time. Besides, the call in test [10] and in test [12] was inactive. Further, the activity change, negative = inhibition in test [8] was -8.69% and -17.9%.
On to `CN(C)CC[C@H](c1ccc(Cl)cc1)c1ccccn1`, for which the outcome in [13] and in test [14] was inactive. Moreover, the Potency result (in test [5]; in test [9]; in [6]; with CRL-7250) was “inactive” each time.
Take `CCN(CC)CCOCCOC(=O)C(CC)(CC)c1ccccc1`: the outcome in [10] and in [12] was inactive. The Potency result (in [15]; in test [7]; in the test on CRL-7250) was “inactive” throughout.
Take `CC1=C2C(=O)O[C@@H](c3ccoc3)[C@]2(C)CCC1`: the outcome in test [16] was inactive. Moreover, in the test on CRL-7250, the Potency entry is “inactive”.
For `C[C@@H]1O[C@@H](O[C@H]2[C@H](OC(=O)[C@]34CCC(C)(C)C[C@H]3C3=CCC5[C@@]6(C)C[C@H](O)[C@H](O[C@@H]7O[C@H](CO)[C@@H](O)[C@H](O)[C@H]7O)[C@@](C)(CO)C6[C@H](O)C[C@@]5(C)[C@]3(C)C[C@H]4O)OC[C@H](O)[C@@H]2O)[C@H](O)[C@H](O)[C@H]1O[C@@H]1OC[C@@H](O)[C@H](O[C@H]2OC[C@](O)(CO)[C@H]2O)[C@H]1O` (stereo not given in full), the activity change, negative = cytotoxic in test [17] is -21.6% [at 3.67 µM] (inactive). In addition, the outcome in the test on CRL-7250 is “inactive [at 9.27 µM]”.
On to `CC(=O)OC(C)(C)/C=C/C(=O)[C@](C)(O)[C@H]1C(O)C[C@@]2(C)[C@@H]3CC=C4[C@@H](C=C(O[C@@H]5O[C@H](CO)[C@@H](O)[C@H](O)[C@H]5O)C(=O)C4(C)C)[C@]3(C)C(=O)C[C@]12C` (stereo not given in full), for which the Potency result (in [18]; in [11]; in test [7]; with CRL-7250) was “inactive” in each case. The outcome in [10] and in test [12] was “inactive [at 15.3 µM]” in each case.
As to `COc1ccccc1OCCN1CC(COc2cccc3[nH]c4ccccc4c23)OCC1=O` (stereo not given), the Potency result (in test [17]; in test [19]; with CRL-7250) was “inactive” throughout.
Regarding `CC=CCC(C)C(O)C1C(=O)NC(CC)C(=O)N(C)CC(=O)N(C)C(CC(C)C)C(=O)NC(C(C)C)C(=O)N(C)C(CC(C)C)C(=O)NC(C)C(=O)NC(C)C(=O)N(C)C(CC(C)C)C(=O)N(C)C(CC(C)C)C(=O)N(C)C(C(C)C)C(=O)N1C` (stereo not given), the Potency result (in test [1]; with CRL-7250) was “inactive” each time. The Potency in test [6] was 13.7 µM (active).
Take `O=c1[nH]c2ccccc2n1CCN1CCN(c2cccc(C(F)(F)F)c2)CC1`: the compound was classed as inactive in test [10] and in test [12]. The Potency result (in [7]; in the test with CRL-7250) was “inactive” in each case.
As to `C[C@]12CC[C@@H]3c4ccc(OC(=O)c5ccccc5)cc4CC[C@H]3[C@@H]1CC[C@@H]2O`, the Potency result (in test [18]; in test [7]; in the test with CRL-7250) was “inactive” each time. Further, the compound was classed as inactive in test [10] and in [12]. For the same compound, the activity change, negative = inhibition in [8] is -3.2%.
